Assay results from the supplement of paper PMC11732987, “Enantioselective OTUD7B fragment discovery through chemoproteomics screening and high-throughput optimisation” (Communications Chemistry, 2025).

What was measured:
Experiment in all cases: log2 ratio of Biotin-Ahx-Ub-VS probe labelling (fragment/DMSO); higher = less target engagement (more negative = stronger competition), active = hit call of the paper (q ≤ 0.05, log2 ratio ≤ -1)
Settings in all cases: compound concentration: 200 uM; treatment time: 3 h
USP19 = target: T1, USP19 (UniProt O94966)
T1 sequence (whole entry): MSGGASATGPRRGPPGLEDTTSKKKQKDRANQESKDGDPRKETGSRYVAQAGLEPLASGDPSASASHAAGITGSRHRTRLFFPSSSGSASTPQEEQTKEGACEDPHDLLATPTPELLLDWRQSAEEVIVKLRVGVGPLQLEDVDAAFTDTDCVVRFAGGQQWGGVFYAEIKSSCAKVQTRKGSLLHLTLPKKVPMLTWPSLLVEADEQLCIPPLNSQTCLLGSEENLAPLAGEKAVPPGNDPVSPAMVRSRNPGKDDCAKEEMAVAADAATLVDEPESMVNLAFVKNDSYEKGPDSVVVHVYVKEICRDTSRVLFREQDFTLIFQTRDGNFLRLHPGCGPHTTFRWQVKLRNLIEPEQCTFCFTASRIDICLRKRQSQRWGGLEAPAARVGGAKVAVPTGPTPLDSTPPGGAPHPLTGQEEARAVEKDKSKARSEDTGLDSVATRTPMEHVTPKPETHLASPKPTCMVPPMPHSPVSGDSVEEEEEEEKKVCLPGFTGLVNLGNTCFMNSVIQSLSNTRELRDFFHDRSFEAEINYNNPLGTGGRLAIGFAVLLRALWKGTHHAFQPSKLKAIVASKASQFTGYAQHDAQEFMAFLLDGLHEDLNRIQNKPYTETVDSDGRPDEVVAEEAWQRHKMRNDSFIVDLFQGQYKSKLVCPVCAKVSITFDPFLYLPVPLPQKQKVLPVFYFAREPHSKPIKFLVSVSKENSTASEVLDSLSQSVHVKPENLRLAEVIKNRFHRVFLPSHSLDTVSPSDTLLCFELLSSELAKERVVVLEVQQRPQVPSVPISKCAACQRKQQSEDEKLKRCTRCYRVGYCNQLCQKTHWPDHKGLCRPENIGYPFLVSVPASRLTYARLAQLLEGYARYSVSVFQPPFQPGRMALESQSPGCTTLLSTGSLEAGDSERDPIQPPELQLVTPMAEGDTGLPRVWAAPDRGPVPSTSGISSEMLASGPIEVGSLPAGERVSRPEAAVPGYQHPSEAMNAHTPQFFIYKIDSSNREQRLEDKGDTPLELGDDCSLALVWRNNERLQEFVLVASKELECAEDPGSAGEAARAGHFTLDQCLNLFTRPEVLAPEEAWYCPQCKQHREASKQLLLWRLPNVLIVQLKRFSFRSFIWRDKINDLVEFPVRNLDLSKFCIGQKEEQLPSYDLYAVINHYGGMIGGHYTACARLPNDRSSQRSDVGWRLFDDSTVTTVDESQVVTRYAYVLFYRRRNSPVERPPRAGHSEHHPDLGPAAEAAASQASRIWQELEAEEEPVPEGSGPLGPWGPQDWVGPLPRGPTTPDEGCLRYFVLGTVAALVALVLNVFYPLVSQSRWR
Outline: (§1)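 HEK293T lysate (495 µg per sample, in Tris/CHAPS/IGEPAL buffer with protease inhibitors) was treated in triplicate with fragment at 200 µM or with DMSO for 3 h. It was then treated with Biotin-Ahx-Ub-VS (0.5 µM final) for 1 h. Labelled DUBs were NeutrAvidin-enriched, digested with LysC and trypsin, and run by diaPASEF LC-MS/MS. Spectronaut label-free quantities were global-median-normalised. Values are average log2 ratios fragment/DMSO by unpaired t-test, using proteins with ≥2 unique peptides.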

USP24 = USP24 (UniProt Q9UPU5)
Outline: as §1

USP25 = target: T2, USP25 (UniProt Q9UHP3)
T2 sequence (whole entry): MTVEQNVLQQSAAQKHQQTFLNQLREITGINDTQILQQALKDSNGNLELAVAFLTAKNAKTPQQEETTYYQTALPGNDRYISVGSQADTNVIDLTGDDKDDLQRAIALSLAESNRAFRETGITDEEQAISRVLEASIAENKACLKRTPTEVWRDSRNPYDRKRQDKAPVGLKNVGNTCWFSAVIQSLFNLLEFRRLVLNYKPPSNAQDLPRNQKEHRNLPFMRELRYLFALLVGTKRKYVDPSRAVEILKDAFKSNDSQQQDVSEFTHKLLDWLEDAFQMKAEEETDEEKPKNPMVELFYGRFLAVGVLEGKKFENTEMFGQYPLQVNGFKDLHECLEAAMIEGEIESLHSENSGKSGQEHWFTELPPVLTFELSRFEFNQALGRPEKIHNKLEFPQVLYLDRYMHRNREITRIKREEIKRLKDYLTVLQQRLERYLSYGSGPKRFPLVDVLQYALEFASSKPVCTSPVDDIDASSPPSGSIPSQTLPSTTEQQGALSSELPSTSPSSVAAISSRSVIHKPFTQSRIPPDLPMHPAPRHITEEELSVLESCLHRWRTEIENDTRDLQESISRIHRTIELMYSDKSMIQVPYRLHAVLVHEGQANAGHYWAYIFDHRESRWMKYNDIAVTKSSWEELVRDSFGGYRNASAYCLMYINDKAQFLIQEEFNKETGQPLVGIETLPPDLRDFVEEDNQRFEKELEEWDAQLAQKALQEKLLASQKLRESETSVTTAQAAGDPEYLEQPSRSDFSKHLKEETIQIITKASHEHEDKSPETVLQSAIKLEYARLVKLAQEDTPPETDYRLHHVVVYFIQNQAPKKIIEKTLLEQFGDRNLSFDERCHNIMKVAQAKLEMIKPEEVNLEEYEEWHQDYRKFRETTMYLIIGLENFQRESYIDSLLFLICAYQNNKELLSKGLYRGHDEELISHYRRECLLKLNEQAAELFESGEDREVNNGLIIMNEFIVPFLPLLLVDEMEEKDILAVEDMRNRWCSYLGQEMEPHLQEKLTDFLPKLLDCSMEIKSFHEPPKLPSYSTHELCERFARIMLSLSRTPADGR
Outline: as §1

USP28 = target: T3, USP28 (UniProt Q96RU2)
T3 sequence (whole entry): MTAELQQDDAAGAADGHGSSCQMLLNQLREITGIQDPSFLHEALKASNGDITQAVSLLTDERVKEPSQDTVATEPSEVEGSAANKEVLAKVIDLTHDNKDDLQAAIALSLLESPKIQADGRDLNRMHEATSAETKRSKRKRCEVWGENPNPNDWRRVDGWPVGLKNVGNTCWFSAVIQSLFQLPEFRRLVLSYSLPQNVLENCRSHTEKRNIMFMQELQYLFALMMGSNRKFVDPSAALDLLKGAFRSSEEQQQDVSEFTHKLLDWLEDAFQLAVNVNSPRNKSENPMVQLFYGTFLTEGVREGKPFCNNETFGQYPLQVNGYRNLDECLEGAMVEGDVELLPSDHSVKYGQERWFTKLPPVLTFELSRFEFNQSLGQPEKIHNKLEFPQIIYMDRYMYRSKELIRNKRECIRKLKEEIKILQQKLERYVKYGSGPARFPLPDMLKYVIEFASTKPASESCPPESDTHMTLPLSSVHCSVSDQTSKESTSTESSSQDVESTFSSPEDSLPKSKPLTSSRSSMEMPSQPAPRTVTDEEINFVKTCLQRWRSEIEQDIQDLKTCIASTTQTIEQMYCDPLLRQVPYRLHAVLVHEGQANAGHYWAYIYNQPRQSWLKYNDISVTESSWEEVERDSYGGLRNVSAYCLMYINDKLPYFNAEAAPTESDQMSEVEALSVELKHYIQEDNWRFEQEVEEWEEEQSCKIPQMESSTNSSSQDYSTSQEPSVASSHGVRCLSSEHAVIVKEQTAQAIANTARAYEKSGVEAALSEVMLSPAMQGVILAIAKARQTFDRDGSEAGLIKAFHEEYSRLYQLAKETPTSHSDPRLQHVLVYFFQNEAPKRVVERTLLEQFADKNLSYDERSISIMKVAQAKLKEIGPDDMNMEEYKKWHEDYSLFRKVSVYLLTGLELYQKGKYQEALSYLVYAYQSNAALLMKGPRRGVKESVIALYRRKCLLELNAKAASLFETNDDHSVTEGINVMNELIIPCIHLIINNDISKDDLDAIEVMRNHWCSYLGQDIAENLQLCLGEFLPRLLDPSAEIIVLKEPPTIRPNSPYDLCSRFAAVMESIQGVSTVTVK
Outline: as §1

Measured: log2 ratio of Biotin-Ahx-Ub-VS probe labelling

Chain of USP24 (Q9UPU5 whole entry): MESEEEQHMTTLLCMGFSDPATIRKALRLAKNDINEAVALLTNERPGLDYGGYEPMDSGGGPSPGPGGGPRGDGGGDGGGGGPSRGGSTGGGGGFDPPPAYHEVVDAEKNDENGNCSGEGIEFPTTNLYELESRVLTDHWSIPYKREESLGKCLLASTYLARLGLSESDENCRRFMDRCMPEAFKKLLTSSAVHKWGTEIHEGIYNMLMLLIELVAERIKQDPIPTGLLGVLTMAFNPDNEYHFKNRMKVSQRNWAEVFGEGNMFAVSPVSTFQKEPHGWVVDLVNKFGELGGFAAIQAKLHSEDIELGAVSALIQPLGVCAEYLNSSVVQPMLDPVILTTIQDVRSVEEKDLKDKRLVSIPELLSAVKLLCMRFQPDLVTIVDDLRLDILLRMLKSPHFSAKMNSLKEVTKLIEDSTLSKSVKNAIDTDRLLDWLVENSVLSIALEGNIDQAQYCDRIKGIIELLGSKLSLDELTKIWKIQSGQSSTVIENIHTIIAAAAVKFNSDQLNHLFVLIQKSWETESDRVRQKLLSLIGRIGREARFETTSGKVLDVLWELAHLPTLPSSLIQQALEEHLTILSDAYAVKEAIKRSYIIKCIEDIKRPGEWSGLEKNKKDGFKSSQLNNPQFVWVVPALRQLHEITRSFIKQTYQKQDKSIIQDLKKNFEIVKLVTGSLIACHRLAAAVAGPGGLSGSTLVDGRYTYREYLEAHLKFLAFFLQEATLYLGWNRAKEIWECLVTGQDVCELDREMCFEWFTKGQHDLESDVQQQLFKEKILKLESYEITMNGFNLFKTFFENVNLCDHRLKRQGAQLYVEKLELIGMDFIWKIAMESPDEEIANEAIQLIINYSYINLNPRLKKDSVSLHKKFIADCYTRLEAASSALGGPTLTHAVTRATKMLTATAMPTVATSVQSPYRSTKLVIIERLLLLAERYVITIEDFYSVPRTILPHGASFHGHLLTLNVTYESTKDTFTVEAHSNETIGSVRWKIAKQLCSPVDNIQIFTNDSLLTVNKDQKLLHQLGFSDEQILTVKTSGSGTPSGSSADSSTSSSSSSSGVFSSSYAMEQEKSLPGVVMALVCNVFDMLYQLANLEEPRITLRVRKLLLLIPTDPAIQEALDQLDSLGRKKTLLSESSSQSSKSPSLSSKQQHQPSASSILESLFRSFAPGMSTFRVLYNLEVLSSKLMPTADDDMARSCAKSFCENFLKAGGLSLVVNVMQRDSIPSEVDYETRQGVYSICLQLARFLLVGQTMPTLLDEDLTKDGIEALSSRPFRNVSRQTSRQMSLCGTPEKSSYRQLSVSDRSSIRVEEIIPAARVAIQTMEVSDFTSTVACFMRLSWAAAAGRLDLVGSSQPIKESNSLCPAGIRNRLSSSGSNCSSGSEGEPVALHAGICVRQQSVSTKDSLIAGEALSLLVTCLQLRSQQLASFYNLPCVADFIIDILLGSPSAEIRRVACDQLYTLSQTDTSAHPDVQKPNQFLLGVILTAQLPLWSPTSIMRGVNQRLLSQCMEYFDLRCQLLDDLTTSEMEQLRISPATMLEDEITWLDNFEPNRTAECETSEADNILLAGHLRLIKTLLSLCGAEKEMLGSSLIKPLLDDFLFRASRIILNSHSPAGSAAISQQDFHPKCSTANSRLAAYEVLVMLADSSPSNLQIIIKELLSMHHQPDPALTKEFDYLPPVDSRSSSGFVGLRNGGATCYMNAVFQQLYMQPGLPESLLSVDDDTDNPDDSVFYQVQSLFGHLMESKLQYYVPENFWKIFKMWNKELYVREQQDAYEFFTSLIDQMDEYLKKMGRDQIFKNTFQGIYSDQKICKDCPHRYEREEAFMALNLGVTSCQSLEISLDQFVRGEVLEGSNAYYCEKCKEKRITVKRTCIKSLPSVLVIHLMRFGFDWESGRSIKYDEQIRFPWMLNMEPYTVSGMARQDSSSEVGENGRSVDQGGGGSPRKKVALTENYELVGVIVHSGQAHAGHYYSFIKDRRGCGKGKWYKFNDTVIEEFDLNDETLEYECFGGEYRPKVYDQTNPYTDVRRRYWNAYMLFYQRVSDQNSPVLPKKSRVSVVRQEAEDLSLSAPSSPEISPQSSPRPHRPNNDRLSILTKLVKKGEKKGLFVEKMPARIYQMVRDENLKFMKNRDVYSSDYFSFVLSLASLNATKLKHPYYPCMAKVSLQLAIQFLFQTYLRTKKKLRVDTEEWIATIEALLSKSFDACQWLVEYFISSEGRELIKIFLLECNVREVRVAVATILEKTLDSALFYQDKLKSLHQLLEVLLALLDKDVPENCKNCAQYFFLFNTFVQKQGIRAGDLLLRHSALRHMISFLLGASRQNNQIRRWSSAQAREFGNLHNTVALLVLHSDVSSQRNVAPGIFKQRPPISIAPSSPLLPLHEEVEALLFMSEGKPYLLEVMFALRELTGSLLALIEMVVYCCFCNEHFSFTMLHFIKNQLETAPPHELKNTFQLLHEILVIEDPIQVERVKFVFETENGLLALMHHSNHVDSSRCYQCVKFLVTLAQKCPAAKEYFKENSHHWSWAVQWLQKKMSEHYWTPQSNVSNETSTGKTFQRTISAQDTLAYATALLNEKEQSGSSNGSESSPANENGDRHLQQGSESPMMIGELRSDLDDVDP

Cc1cccc(C(CNC(=O)CCl)N2CCOCC2)c1.Cl (centres undefined)
inactive: USP19 0.101 | USP24 0.135 | USP25 -0.355 | USP28 -0.0645
